# CHX counter = affects cycloheximide protein synthesis inhibition readout, counter-screen; cell reporter, cycloheximide protein synthesis inhibition counterscreen; max response, %; 12% of 300,000 active; AID 2314; in the data active means max response mostly above about 13%, no sharp cut-off; inactive means mostly below about 14%; further: read at 38.3 µM for the half of the compounds with a filed dose; 0% is about no effect
# Shiga toxin inh = blocks Shiga toxin action in Vero cells; Vero cells, Shiga toxin protein synthesis inhibition reporter; AID 2315; inhibition, % at 38.7 µM; 9.2% of 290,000 active; in the data active means inhibition mostly above about 28%, no sharp cut-off; inactive means mostly below about 43%; further: 0% is about no effect
# AmpC inh detg = inhibitors of E. coli AmpC beta-lactamase with detergent. P00811. AmpC hydrolysis of nitrocefin, absorbance 480 nm, 0.01% Triton. Potency, µM (top dose mostly 114 µM), for the others: at the top dose activity change, negative = inhibition, hits mostly inhibitors. 0.041% of 370,000 active. AID 485294;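 further: potency means the concentration at half of the fitted maximal effect; 0% = no-compound wells and -100% = no-enzyme wells; nearly all actives have a fitted effect of over 25% in size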
# Target sequence (P00811 whole entry, looked up): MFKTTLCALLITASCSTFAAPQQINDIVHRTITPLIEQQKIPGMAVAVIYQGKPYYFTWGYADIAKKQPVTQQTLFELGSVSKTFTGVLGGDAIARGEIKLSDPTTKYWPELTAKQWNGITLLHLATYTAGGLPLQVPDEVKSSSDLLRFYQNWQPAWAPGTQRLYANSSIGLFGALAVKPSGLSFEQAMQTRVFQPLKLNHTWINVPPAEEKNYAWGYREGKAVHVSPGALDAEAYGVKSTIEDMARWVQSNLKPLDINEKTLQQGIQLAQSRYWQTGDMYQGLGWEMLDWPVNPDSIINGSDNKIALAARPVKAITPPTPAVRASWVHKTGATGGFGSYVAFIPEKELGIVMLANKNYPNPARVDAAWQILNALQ
#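 20 mM phosphate pH 7.0 + 0.01% (detergent screen) or 0.0001% Triton X-100; 5.3 nM AmpC reagent; cpd preinc 15 min RT; nitrocefin (800 uM stock) to start; A480 q20 s × 4 min; Activity was normalised to no-enzyme and no-compound control wells.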
# SARS PLP yeast = blocks SARS-CoV papain-like protease in a yeast assay; S. cerevisiae expressing SARS-CoV PLpro, growth rescue; Potency, µM (series often up to 32.9 µM), for the others: top-dose activity, positive = growth rescue, hits mostly activators; 0.19% of 330,000 active; calls by dose curve; further: potency means the concentration at half of the fitted maximal effect; 0% is about no effect; nearly all actives have a fitted effect of over 55% in size
# AmpC no deterg = blocks E. coli AmpC beta-lactamase in detergent-free assay | AID 485341 | P00811 | AmpC nitrocefin hydrolysis, absorbance 480 nm, 0.0001% Triton | Potency, µM (top dose mostly 57.1 µM), for the others: at the highest dose activity change, negative = inhibition, usual class: inhibitors | 0.52% of 330,000 active;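 further: potency means the concentration at half of the fitted maximal effect; plate controls were no compound for no effect and no enzyme for full effect; nearly all actives have a fitted effect of over 20% in size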
#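 AmpC (5.3 nM in the dispensed reagent) in 20 mM phosphate pH 7.0 with 0.01% (detergent screen) or 0.0001% Triton X-100 was preincubated with compounds for 15 min at room temperature. Nitrocefin was then added from an 800 uM solution, and hydrolysis was followed at 480 nm.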
# AMA1-RON2 inh = disrupts binding of P. falciparum AMA1 to RON2; 0.2% of 360,000 active; Potency, µM (doses to about 58.2 µM), for inactives: at the highest dose activity change, negative = inhibition, most hits filed as inhibitors; AlphaScreen AMA1-biotinylated RON2 peptide binding;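 further: potency means the concentration at half of the fitted maximal effect; 0% = vehicle wells and -100% = peptide control; nearly all actives have a fitted effect of over 45% in size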
#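 AMA1 (3D7) with his tag at 25 nM final met compounds first, then biotinylated RON2 peptide at 25 nM; detection used donor plus acceptor beads, 10 µg/mL apiece, read by AlphaScreen after 30 min at room temperature.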
# * = called active by the depositor; ? = inconclusive; nt = no result shown; + = active, no number; [ ] = dose if it differs, or a comment. The full list was thinned out, with hits kept by preference. Unless noted, the call rests on the fitted dose curve; in most records, active means well fitted curve in the direction sought with a large enough effect; inconclusive means small, poorly fitted or top-dose-only effect, or another doubt; inactive means no such curve, though single readings can be large; an effect the other way counts as inactive or inconclusive.
SMILES,CHX counter,Shiga toxin inh,AmpC inh detg,SARS PLP yeast,AmpC no deterg,AMA1-RON2 inh
COc1ccccc1CCC(=O)NNC(=O)c1cccs1,nt,nt,nt,-13%,-12%,4%
OCC[C@@H]1C[C@H](O)[C@@H](O)[C@@]2(OCCCc3ccccc32)O1,-2,-8,-14%,-12%,-8%,1%
Cc1cccc(C(=O)NNC(=O)c2ccccc2O)c1,39*,38*,-1%,-3%,-13%,98%
COc1ccc(C(C(C(=O)c2cccs2)N2CCOCC2)N2CCOCC2)cc1OC (stereo not given),16*,11,2%,1%,12%,-4%
CC(=O)c1c(C)[nH]c(C(=O)OCc2c(F)cccc2Cl)c1C,8,7,6%,-1%,-17%,-7%
Cn1nccc1C(=O)N1CCCC(C(=O)c2ccc(C(F)(F)F)cc2)C1 (stereo not given),7,15,-11%,-1%,39%,7%
COCCCNC(=O)CCc1nnc(Cc2ccc(-c3ccccc3)cc2)o1,0,1,-5%,0%,117%,5%
COc1ccccc1C(=O)NCCOc1ccc(C)c(C)c1,25*,39*,6%,1%,5%,4%
COc1cccc(/C=N/c2oc(-c3ccccc3)cc2C#N)c1O,24*,0,-2%,-11%,?,-4%
Cc1ccc(NC(=O)c2ccoc2C)cc1C,40*,107*,1%,-67%,-20%,-20%
CCCN(CCC)C(=O)C[n+]1cccc(/C=N/O)c1,-5,-10,5%,-3%,-13%,6%
COc1cccc(N2CCN(C(=O)c3ccc4nc(N5CCC(C)CC5)sc4c3)CC2)c1,64*,117*,0%,0%,53%,nt
O=c1c2ccccc2oc2cc(Br)ccc12,nt,nt,nt,nt,nt,0%
CS(=O)(=O)c1ccccc1-c1nc(-c2ccc(C(F)(F)F)cc2)no1,21*,60*,2%,-5%,26%,-1%
N/C(=N\OC(=O)Cc1ccccc1)c1cccnc1,21*,37,-3%,1%,-4%,0%
c1csc(C2=Nn3c(nnc3-c3ccncc3)SC2)c1,-6,-5,?,-2%,-12%,-1%
O=C(NCCN1CCNCC1)c1ccccn1,14,101*,-8%,14%,-5%,60%
CC(C)c1onc(C(=O)NCc2ccccc2)c1[N+](=O)[O-],23*,41*,8%,-1%,-15%,-10%
O=C1NC(=O)/C(=C\c2ccc(Cl)nc2)S1,34*,68*,6%,-3%,-20%,13%
COc1ccccc1NC(=O)Nc1ccccc1C(N)=O,19,19,-5%,1%,-3%,1%
CC1=CC(O)C(O)C2(C)C1CC1OC(=O)CC3C(C)C(O)C(=O)C2C13CO (stereo not given),nt,nt,nt,nt,nt,4%
CCN(CCCNC(=O)CC(C(=O)N1CCc2ccccc21)n1ccnc1)c1ccccc1 (stereo not given),1,18,-2%,4%,150%,-30%
Cc1ccc2nc(-c3ccccc3)c(NC(=O)c3ccco3)n2c1,-1,26,1%,6%,-13%,0%
COc1ccc(-c2cn(Cc3ccc([N+](=O)[O-])cc3)nn2)cc1,10,24*,-11%,-3%,-24%,1%
Cc1ccc(C(=O)OCC(=O)c2cc(C)n(CC3CCCO3)c2C)cc1 (stereo not given),40*,107*,1%,-2%,59%,-29%
SMILES,CHX counter,Shiga toxin inh,AmpC inh detg,SARS PLP yeast,AmpC no deterg,AMA1-RON2 inh
COC(=O)c1ccc2nc(-c3cccc(Br)c3)c(Cc3ccccc3)n2c1,nt,nt,nt,nt,nt,6%
CC(C)CC(=O)Nc1ccc(-c2nc3ccccc3c(=O)[nH]2)cc1,32*,73*,2%,2%,-24%,-9%[2.32 µM]
Cc1nnc2n(c1=O)N=C(c1ccc(Cl)cc1)CS2,21,25,-5%,27%,-35%,46%
Cc1cc(NC(=O)C2CC2)n(-c2nc3ccccc3s2)n1,18*,36*,?,0%,-22%[11.4 µM],-2%
CCCCCC(=O)N[C@@H](c1ccccc1)[C@@H](O)C(=O)O[C@H]1C[C@@]2(O)[C@@H](OC(=O)c3ccccc3)C3[C@](C)(C(=O)[C@H](OC(C)=O)C(=C1C)C2(C)C)[C@@H](O)C[C@H]1OC[C@@]31OC(C)=O (stereo not given in full),-1,3,?,0%,207%,-1%
C[C@H](CO)N1C[C@H](C)[C@@H](CN(C)C(=O)c2cc(-c3ccccc3)on2)OCc2cnnn2CCCC1=O,nt,nt,nt,nt,nt,3%
Cc1ccn2c(CN3CCOCC3)c(-c3ccccc3)nc2c1,28*,48*,-4%,-2%,?,3%
CCOC(=O)C(O)C1CCc2c([nH]c3ccc(C)cc23)C1=O (stereo not given),25*,50,-1%,3%,-2%,-10%
CCSc1nsc(NC(=O)Nc2ccccc2Cl)n1,nt,nt,nt,nt,nt,2%
COc1ccc(-c2cn(-c3ccccc3)c(=S)[nH]2)cc1OC,25*,75*,1%,8%,-12%,65%
COc1ccccc1NC(=O)Cn1ncc2c1-c1ccccc1OC2,-3,-3,-14%,4%,6.3µM*,0%
CCOc1ccc(N(CC(=O)Nc2ccc(Br)cc2)S(C)(=O)=O)cc1,30*,54*,5%,-1%,-2%,8%
Cc1cccc2sc(NC(=O)CN(C)S(=O)(=O)c3cccs3)nc12,15,45*,?,-23%,-20%,-6%
CN1CCC(N(C)C(=O)CCc2nc3ccccc3n2-c2ccccc2)CC1,-3,-7,9%,-1%,23%,-3%
CCc1ccc(OCCNC(=O)c2ccco2)cc1,34*,52*,-14%,-7%,-9%,0%
COC(CNc1ncnc2sc(-c3ccccc3)cc12)OC,14,26,0%,1%,0%,7%
CC(NC(=O)c1ccccc1)C(=O)N/N=C/c1cccc([N+](=O)[O-])c1 (stereo not given),17*,93,-14%,-1%,-14%[11.4 µM],7%
CCc1nc2ccc(C(=O)Nc3ccc(OC)c(OC)c3)cn2c1N(C)Cc1nccs1,nt,nt,nt,nt,nt,-6%
CCSc1nnc(N)s1,-2,26,?,2%,-17%,12%
COc1ccc(CNC(=O)C2CC(c3cccc([N+](=O)[O-])c3)=NO2)cc1 (stereo not given),36*,38*,1%,4%,-24%,-3%
O=C(COc1cc(Cl)c(Cl)cc1Cl)Nc1ccncc1,1,1,-14%,-13%,-1%,2%
O=C(c1cccs1)c1ccc(-c2cccs2)s1,30*,36,9%,4%,-26%,104%
CCOC(=O)Cc1nnc(NC(=O)c2cccc(OCC)c2)s1,8,49,?,-4%,-21%,7%

# Bioassay records deposited in PubChem BioAssay by National Center for Advancing Translational Sciences (NCATS).
